Screening data as filed in PubChem BioAssay.
ALR H2O2 inh: blocks human ALR sulfhydryl oxidase activity; P55789; purified ALR, DTT oxidation, H2O2 HRP-luminol luminescence; inhibition, % (concentration not given with the values); 3.8% of 290,000 active; AID 485317;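 active = mean replicate inhibition above about 79%, with every replicate also reaching it, limit read from the data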
Target sequence (P55789 whole entry, looked up): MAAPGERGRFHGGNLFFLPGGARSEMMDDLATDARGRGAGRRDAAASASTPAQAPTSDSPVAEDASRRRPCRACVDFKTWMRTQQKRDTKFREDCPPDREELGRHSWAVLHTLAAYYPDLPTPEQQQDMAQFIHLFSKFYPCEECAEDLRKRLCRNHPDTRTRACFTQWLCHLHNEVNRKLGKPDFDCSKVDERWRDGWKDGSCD
AI-2 QS modul: Vibrio harveyi AI-2 quorum sensing modulation | Vibrio harveyi JMH597 AI-2 luminescence/OD600 ratio, 9 h; stronger effect = lower value; strain lacks LuxN and CqsS sensors; 0 = neutral-control median | AID 2094 | activity change, % at 7.5 µM | 0.4% of 300,000 active; in the data active = activity change below about -75%, passing the limit was not always enough;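 note: luminescence divided by OD600 gain over 9 h not by final OD600 alone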
HIF act: HIF pathway transcriptional activation; U2OS HRE-luciferase reporter, luminescence; normalized: DMSO 0%, desferrioxamine 100%; activation, % at 7.5 µM (by protocol); 0.32% of 300,000 active;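 active = mean activation of at least 10% of the iron chelator positive control signal, with at least half of replicates also reaching 10%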
SUMO Mot1 rescue: inhibitors of SUMOylation pathway: yeast Mot1-301 growth rescue | S. cerevisiae Mot1-301 growth rescue, ATP luminescence, 38.5C; percent above DMSO median, 100 means doubled | growth rescue, % at 18.8 µM | 1% of 320,000 active;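 active = every valid replicate shows activation above 250% relative to neutral control wells; inactive = the rest, any valid replicate at or below 250%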;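 note: OY570 slx delta 5 strain wells were the positive control but not used for scaling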
Active calls of the source: *; u = inconclusive; x = not tested or not shown. This is a sample that favours compounds with a hit; in the whole collection about 4.8% have one here.

SMILES | ALR H2O2 inh | AI-2 QS modul | HIF act | SUMO Mot1 rescue
CN1/C(=C\C=N\NC(=O)c2cccnc2)C(C)(C)c2ccccc21 | 98* | 11 | -1 | -11
Cc1c([N+](=O)[O-])cnc(Sc2ccccc2)c1[N+](=O)[O-] | 99* | 16 | 2 | 271
CC1CCC2(CC1)NC(=O)N(CC(=O)NC1CCCCC1C)C2=O (configuration not stated) | 0 | x | x | -4
COc1cc(C(=O)O[C@H]2CC(C)=CC[C@@]3(C)CC[C@@](O)(C(C)C)[C@H]23)ccc1O | 6 | 11 | 0 | 29
O=C1CC(Nc2ccc(N3CCOCC3)cc2)C(=O)N1c1cccc(C(F)(F)F)c1 (configuration not stated) | x | 20 | 0 | -5
CC1CCCC(NC(=O)CSc2n[nH]c(=O)n2Cc2ccccc2)C1C (configuration not stated) | -11 | x | x | 17
Cc1csc(=O)n1CCC(=O)OCC(=O)c1ccc(Br)cc1 | -7 | -5 | 0 | 17
CCOc1ccc(CSC(=N)N)cc1 | 98* | 19 | 0 | -9
COCCSc1nnc(NC(=O)CCS(=O)(=O)c2ccccc2)s1 | 8 | 12 | 1 | -8
O=c1nccc(SCc2ccc(Cl)cc2Cl)[nH]1 | 99* | 15 | 1 | -22
COCCCNC(=O)CS(=O)(=O)Cc1nc(-c2cccc(OC)c2)oc1C | u | 1 | 0 | -14
Cn1c(/C=C/c2ccc([N+](=O)[O-])o2)nc2ccccc2c1=O | -13 | -229* | -6 | -38
O=C(N/N=C/c1ccc(F)cc1)c1cccc(NC(=O)c2ccc(F)cc2)c1 | -2 | 21 | 1 | -8
Cc1ccc(S(=O)(=O)/C(C#N)=C/c2c(N3CCN(Cc4ccccc4)CC3)nc3ccccn3c2=O)cc1 | -2 | 9 | -1 | -4
O=C(Nc1ccc(S(=O)(=O)Nc2ncccn2)cc1)c1ccc(S(=O)(=O)N2CCCC2)cc1 | 96* | 3 | 0 | 6
Cn1c(-c2ccccc2)cnc1SCC(=O)N1CCCCC1 | 100* | 26 | -3 | -5
O=c1[nH]c(/C=C/c2ccccc2)c([N+](=O)[O-])c(=O)[nH]1 | 14 | -3 | 0 | 2
CN(CCOc1ccccc1)S(=O)(=O)c1ccc2oc3ccccc3c2c1 | -4 | -8 | 0 | -2
CC(=O)c1ccc2c(c1)N(CCCN1CCC(CCO)CC1)c1ccccc1S2 | 96* | x | x | 14
O=C(CNC1CCCC1)Nc1ccc(N2CCCCCC2)cc1 | x | 14 | 0 | -13
Cc1c(Cl)cccc1NC(=O)C1CC2CCC1C2 (configuration not stated) | -1 | 41 | 0 | -8
NC1=NC[C@H](Cc2ccc(O)cc2)N1CCCCC1CCCCC1 | 76* | 22 | -3 | -28
Cc1ccc(NC(=O)CSc2nc(O)c(Cc3ccccc3)c(=O)n2-c2ccccc2)cc1 | 99* | 18 | 0 | 63
O=C(c1ccc(CS(=O)Cc2ccccc2Cl)o1)N1CCN(c2cccc(Cl)c2)CC1 (configuration not stated) | 99* | 11 | 0 | 0
CC(=O)Nc1ccc(OCC(=O)N2CCC(Cc3ccccc3)CC2)cc1 | -10 | 34 | -1 | -6
SMILES | ALR H2O2 inh | AI-2 QS modul | HIF act | SUMO Mot1 rescue
CCN(CC)c1ccc(/C=N/Nc2nc(C)cc(=O)[nH]2)c(O)c1 | 58 | 31 | 57* | -10
O=C(N/N=C/c1ccc(O)cc1)/C(=C/c1ccccc1)CCO | 100* | 24 | 0 | -15
COc1ccc(C(=O)Nc2ccccc2N2CCOCC2)cc1S(=O)(=O)N1CCCC1 | 5 | x | x | 0
CN(C(=O)c1ccccc1C(=O)OCC(=O)c1ccc(Br)cc1)c1ccccc1 | 3 | 31 | 0 | 70
NS(=O)(=O)c1ccc(NC(=S)NCC2CCCO2)cc1 (configuration not stated) | 1 | 29 | 0 | -8
CCCOC(=O)/C(=C\C=C\c1ccccc1)NC(=O)c1ccccc1 | 18 | 14 | 0 | -27
CC1CCCCN1CC(=O)Nc1ccc2c(c1)OCO2 (configuration not stated) | -3 | x | x | 40
O=C(CCc1[nH]c2ccccc2c1Sc1ccccc1)NCCO | 99* | 47 | -1 | 9
CC(C)Oc1ccc(C(=O)Nc2ccccc2N2CCCC2)cc1 | 98* | 0 | 2 | -12
CSc1nsc(SCC(=O)Nc2cccc(NC(C)=O)c2)n1 | 99* | 29 | 2 | -8
O=C(CCc1ccc(O)cc1)c1c(O)cc(O)cc1O[C@@H]1O[C@H](CO)[C@@H](O)[C@H](O)[C@H]1O | 81* | -6 | 0 | 7
C[C@H](CO)N1C[C@H](C)[C@@H](CN(C)C(=O)NC2CCCCC2)Oc2ccc(NC(=O)Nc3ccccc3)cc2C1=O | -2 | x | x | -17
CC(NC(=O)c1ccc(S(=O)(=O)Nc2ccccc2Cl)cc1)c1ccncc1 (configuration not stated) | -4 | x | x | 13
CCN(CC(=O)Nc1c(F)cccc1F)C(=O)COc1cccc2c1OC(C)(C)C2 | -15 | 8 | 0 | -7
Cc1cc(=O)oc2cc(OCCSCCN3CCCCC3)ccc12 | 99* | 2 | 1 | -5
COc1ccc(-c2nc(NC(=O)CSCCO)sc2C)cc1 | 98* | 13 | 0 | -13
COc1ccc(N2CCC(CNC(=O)Nc3ccc(C)c(C)c3)C2)cc1 (configuration not stated) | 15 | 8 | 0 | -7
CCOC(=O)c1sc(=S)n(CC)c1N | 99* | 6 | 0 | 7
FC(F)(F)c1ccc(Cl)c(-n2c(-c3cc(C4CC4)[nH]n3)n[nH]c2=S)c1 | 78* | 5 | -1 | 225
Cc1ccc(NC(=S)Nc2ccc3[nH]c(=O)[nH]c3c2)cc1C | 90* | -1 | 1 | -13
COc1ccc(-n2c(C)cc(C(=O)CSc3nn4c(=O)c(C(C)(C)C)nnc4s3)c2C)cc1 | 7 | 17 | 0 | 171
Cc1ccc(C(=O)Nc2ccccc2N2CCCCC2)cc1 | x | 6 | 0 | 6
O=C(c1ccc(NS(=O)(=O)c2ccc3[nH]c(=O)[nH]c3c2)cc1)N1CCN(c2ccccc2O)CC1 | 98* | -11 | 0 | 134
Cc1ccc([C@H]2C(C(=O)O)=C[C@@H](C(C)(C)C)N2S(=O)(=O)c2ccc(C)cc2)cc1 | x | x | x | 24
O=C(CN1CCCc2ccccc21)NC(=O)NCc1ccccc1 | 27 | 15 | 0 | 0
Cc1ccc(S(=O)(=O)Nc2c(C(=O)O)[nH]c3ccccc23)cc1C | 98* | 10 | 0 | 17
O=C(O)CCn1cc(C2CC(c3ccccc3)=NN2c2ccccc2)c(-c2ccccc2)n1 (configuration not stated) | 99* | 20 | 0 | 13
NC(=O)Cn1c(=O)n(CCC(=O)Nc2ccc(F)cc2)c(=O)c2sccc21 | -2 | 5 | 0 | -12
COc1c(Cl)cc(Cl)cc1/C=N/NC(=O)c1nnn(-c2nonc2N)c1CN1CCC(C)CC1 | -2 | 28 | 0 | -17
